Molecules are shown by their SMILES. The source made the active and inactive calls. Rule for the calls: active = hit-call score of the fitted dose curve at least 0.9, where 1 is the maximum; inactive = score below 0.9.

For this assay, the target named is human Matrix Metallopeptidase 9 (MMP9), MMP9 (gene 4318) (UniProt P14780). Put plainly: ERF_FR_ENZ_hMMP9: Eurofins (ERF) Enzymatic LeadHunter Assay for human Matrix Metallopeptidase 9 (MMP9). The protocol: ERF_FR_ENZ_hMMP9 is a biochemical, single-readout assay that uses extracted gene-proteins in a cell-free assay. Measurements were taken 1.5 hour after chemical dosing in a 96-well plate. See MMP9 Human Matrix Metallopeptidase Enzymatic Assay, Cerep.ERF_FR_ENZ_hMMP9 is an assay component calculated from the ERF_FR_ENZ_hMMP9 assay. It is designed to measure enzyme activity using a type of enzyme reporter as detected by fluorescence intensity with fluorimetry technology.Data from the assay component ERF_FR_ENZ_hMMP9 was analyzed at the assay endpoint, ERF_FR_ENZ_hMMP9, in the positive analysis fitting direction relative to DMSO as the negative control and baseline of activity. Using a type of enzyme reporter, loss-of-signal activity can be used to understand changes in enzymatic activity as they relate to gene MMP9. To generalize the intended target to other relatable targets, this assay endpoint is annotated to the protease intended target family, where the subfamily is matrix metallopeptidase.
Chain of human Matrix Metallopeptidase 9 (MMP9), MMP9 (gene 4318) (P14780 whole entry, looked up): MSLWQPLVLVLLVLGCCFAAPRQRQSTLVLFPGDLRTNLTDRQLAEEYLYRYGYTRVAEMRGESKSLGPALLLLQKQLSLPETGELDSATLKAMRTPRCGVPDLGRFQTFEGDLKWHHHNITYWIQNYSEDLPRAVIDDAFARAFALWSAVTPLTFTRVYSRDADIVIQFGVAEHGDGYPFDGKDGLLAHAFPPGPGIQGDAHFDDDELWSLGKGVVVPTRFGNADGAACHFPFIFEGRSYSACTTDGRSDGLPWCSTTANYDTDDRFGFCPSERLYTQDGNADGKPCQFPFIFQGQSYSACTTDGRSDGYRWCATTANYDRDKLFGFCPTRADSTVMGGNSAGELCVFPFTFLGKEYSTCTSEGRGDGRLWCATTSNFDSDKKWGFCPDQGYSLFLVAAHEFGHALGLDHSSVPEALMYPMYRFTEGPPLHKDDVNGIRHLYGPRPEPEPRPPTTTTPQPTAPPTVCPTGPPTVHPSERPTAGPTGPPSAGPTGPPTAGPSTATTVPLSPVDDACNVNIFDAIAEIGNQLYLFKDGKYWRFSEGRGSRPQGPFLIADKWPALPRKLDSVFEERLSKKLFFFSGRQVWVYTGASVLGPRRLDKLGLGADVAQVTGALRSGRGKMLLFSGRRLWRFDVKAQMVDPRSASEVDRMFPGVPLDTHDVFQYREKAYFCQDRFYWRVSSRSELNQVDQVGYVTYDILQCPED
[…] are incubated for 60 minutes at room tempreature with Mca-PLGL-Dap(Dnp)-AR-NH2 (7.5 uM) as sunstrate and […] as control inhibitor. Test Sample Requirements: Minimum for 1) Screen: 60 ul of 10 mM stock -OR- 1 mg (pre-weighed) for 10 uM final testing. 2) Dose Response: 90 ul of 10 mM stock -OR- 1 mg (pre-weighed) for a top concentration at 10 uM.
Take `O=C(/C=C/c1ccc(O)cc1)CC(=O)/C=C/c1ccc(O)cc1`: the call was inactive.

Source of the values: PubChem BioAssay AID2284116 (EPA ToxCast).
